Consider 26 compounds from PubChem BioAssay (NCATS).

In assay [1] the target is D(1A) dopamine receptor (Homo sapiens) (UniProt P21728). The experiment in a line: HTS Assay for Allosteric Agonists of the Human D1 Dopamine Receptor: Primary Screen for Potentiators (AID 488982). Further: 0% is about no effect. Summed up:
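Tetracycline-induced HEK293 Trex D1 cells with forced coupling to calcium, loaded with no-wash calcium dye; kinetic fluorescence read 180 s after compound addition for agonism, then a further 180 s after an EC20 dopamine challenge for potentiation.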

Assay [2] can be described thus: Validation screen for small molecules that induce genotoxicity in human embryonic kidney (HEK293T) cells expressing luciferase-tagged ELG1 (AID 493106). Further: 0% is about no effect. Summed up:
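ELG1-luciferase reporter readout (ONE-Glo, 30 min, room temperature) after 16 hr compound treatment at 37 °C of HEK293T cells at 2,000 per well. Rising luminescence flags genotoxic stress.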

In assay [3] the target is ATPase family AAA domain-containing protein 5 (Homo sapiens) (UniProt Q96QE3). The experiment in a line: Validation screen for small molecules that inhibit ELG1-dependent DNA repair in human embryonic kidney (HEK293T) cells expressing luciferase-tagged ELG1 (AID 493107). Further: nearly all actives have a fitted effect of over 70% in size. Further: potency means the concentration at half of the fitted maximal effect. The essentials:
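Luciferase read-out, ONE-Glo, 30 min at room temperature, follows 16 h co-exposure at 37 C of compound and the DNA-damaging agent 5-fluorouridine. Cells: HEK293T with ELG1-luciferase fusion, 2,000 per well, DMSO as vehicle.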

For assay [4], the target named is Thyrotropin-releasing hormone receptor (Homo sapiens) (UniProt P34981). The experiment in a line: qHTS for Small Molecule Agonists and Allosteric Enhancers of Human TRH Receptor: Validation Screen for Agonists (AID 493127;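 active means calcium activation more than 3 SD above the typical response in the agonist read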;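 further: intracellular calcium rise by fluo-8 fluorescence before TRH EC20 addition; 0% is about no effect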). The note with it: TRH receptor agonist cell assay; at 2 µM; stronger effect = higher value. Summed up: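 Compound-evoked intracellular calcium release in fluo-8-loaded TRHR cells, read kinetically on FDSS (Ex 480/Em 530, 1 s/cycle) after 23 nL pintool transfer. Agonist phase preceded 10 nM TRH EC20 addition.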

Assay [5] in a line: Nrf2 qHTS screen for inhibitors: Validation (AID 493153; active means well fitted inhibition curve with a large enough effect in the main read-out, with a control signal flat, not every such curve was filed as active). The note with it: viability change: measured here: cytotoxicity max response. The essentials:
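Concentration-response on A549 ARE_Fluc reporter cells exposed 18-24 h at 37 C, 5% CO2. Cytotoxicity read first by CellTiter-Fluor fluorescence (Ex 405/Em 525), then Nrf2 inhibition by BugLite luminescence after 15 min.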

A short description of assay [6]: qHTS for Inhibitors of Cell Surface uPA Generation: Validation Assay (AID 493164).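 Further: RAW 264.7 macrophage cells exposed to compound for 18 h; 0% is about no effect.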 The essentials: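 ATP-Lite luminescence read-out: ATP remains high when uPA activity-dependent LF translocation into the cytoplasm is blocked. RAW 264.7 cells, 18 h compound exposure at 37 C; 7-point titration, 2.45 nM to 38.3 uM final.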
Assay [7] has as its target Galactokinase (Homo sapiens) (UniProt P51570). The experiment in a line: qHTS Validation Assay for Inhibitors of Human Galactokinase (GALK) (AID 493189). Further: 0% is about no effect. The essentials:
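5 nM GALK / 100 uM galactose / 35 uM ATP, 20 mM HEPES pH8.0, 5 mM MgCl2, 60 mM NaCl, 1 mM DTT, 0.01% BSA (final). RT 1 h; Kinase-Glo Plus luminescence.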
In general terms: Quantitative high-throughput screening tests each substance at several concentrations.

The target in assay [8] is D(1A) dopamine receptor (Homo sapiens) (UniProt P21728). The experiment in a line: HTS Assay for Allosteric Agonists of the Human D1 Dopamine Receptor: Primary Screen for Antagonists (AID 488983).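 Further: calcium flux response to an EC80 dopamine challenge measured with no-wash dye; nearly all actives have a fitted effect of over 65% in size.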 Further: potency means the concentration at half of the fitted maximal effect. The essentials:
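Calcium-flux read-out in inducible HEK293 T-REx cells expressing D1, dye-loaded 30–90 min at room temperature. Kinetic reads: 180 s after compound (agonist phase), then 180 s after an EC80 dopamine challenge.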

Assay [9] has as its target ATP-dependent 6-phosphofructokinase (Trypanosoma brucei brucei) (UniProt O15648). The experiment in a line: qHTS Assay to Find Inhibitors of T. brucei phosphofructokinase: hit validation (AID 492961).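 Further: luminescence reports ADP formed as PFK phosphorylates fructose-6-phosphate with ATP; series mostly up to about 51 µM; on the % scale 0 is the no-effect control and ±100 the full control effect.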 Summed up:
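Compounds titrated; %activity normalized to 0x and 1x enzyme controls, curve-fitted. Readout: ADP-Glo luminescence after 45 min room-temperature reaction of 1.25 nM PFK, 0.1 mM ATP, 0.5 mM F6P, pH 8.0.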

Inconclusive results are not listed. Activity calls are given as the source filed them. Unless noted, the call rests on the fitted dose curve; in most records, active means well fitted curve in the direction sought with a large enough effect; inconclusive means small, poorly fitted or top-dose-only effect, or another doubt; inactive means no such curve, though single readings can be large; an effect the other way counts as inactive or inconclusive.

Sequence of ATP-dependent 6-phosphofructokinase (Trypanosoma brucei brucei) (O15648 whole entry, looked up): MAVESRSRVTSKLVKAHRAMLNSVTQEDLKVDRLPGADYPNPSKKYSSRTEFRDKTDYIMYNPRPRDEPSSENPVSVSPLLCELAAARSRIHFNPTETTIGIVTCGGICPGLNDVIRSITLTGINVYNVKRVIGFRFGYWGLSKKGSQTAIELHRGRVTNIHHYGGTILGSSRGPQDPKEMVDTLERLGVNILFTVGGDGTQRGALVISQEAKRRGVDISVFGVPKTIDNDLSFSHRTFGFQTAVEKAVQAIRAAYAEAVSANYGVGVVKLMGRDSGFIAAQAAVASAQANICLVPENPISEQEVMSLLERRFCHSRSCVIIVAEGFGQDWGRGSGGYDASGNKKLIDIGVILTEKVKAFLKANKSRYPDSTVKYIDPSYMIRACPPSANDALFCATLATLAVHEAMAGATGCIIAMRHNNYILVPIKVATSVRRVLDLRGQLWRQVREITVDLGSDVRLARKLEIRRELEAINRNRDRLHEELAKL
Sequence of ATPase family AAA domain-containing protein 5 (Homo sapiens) (Q96QE3 whole entry, looked up, the tested form may be a part): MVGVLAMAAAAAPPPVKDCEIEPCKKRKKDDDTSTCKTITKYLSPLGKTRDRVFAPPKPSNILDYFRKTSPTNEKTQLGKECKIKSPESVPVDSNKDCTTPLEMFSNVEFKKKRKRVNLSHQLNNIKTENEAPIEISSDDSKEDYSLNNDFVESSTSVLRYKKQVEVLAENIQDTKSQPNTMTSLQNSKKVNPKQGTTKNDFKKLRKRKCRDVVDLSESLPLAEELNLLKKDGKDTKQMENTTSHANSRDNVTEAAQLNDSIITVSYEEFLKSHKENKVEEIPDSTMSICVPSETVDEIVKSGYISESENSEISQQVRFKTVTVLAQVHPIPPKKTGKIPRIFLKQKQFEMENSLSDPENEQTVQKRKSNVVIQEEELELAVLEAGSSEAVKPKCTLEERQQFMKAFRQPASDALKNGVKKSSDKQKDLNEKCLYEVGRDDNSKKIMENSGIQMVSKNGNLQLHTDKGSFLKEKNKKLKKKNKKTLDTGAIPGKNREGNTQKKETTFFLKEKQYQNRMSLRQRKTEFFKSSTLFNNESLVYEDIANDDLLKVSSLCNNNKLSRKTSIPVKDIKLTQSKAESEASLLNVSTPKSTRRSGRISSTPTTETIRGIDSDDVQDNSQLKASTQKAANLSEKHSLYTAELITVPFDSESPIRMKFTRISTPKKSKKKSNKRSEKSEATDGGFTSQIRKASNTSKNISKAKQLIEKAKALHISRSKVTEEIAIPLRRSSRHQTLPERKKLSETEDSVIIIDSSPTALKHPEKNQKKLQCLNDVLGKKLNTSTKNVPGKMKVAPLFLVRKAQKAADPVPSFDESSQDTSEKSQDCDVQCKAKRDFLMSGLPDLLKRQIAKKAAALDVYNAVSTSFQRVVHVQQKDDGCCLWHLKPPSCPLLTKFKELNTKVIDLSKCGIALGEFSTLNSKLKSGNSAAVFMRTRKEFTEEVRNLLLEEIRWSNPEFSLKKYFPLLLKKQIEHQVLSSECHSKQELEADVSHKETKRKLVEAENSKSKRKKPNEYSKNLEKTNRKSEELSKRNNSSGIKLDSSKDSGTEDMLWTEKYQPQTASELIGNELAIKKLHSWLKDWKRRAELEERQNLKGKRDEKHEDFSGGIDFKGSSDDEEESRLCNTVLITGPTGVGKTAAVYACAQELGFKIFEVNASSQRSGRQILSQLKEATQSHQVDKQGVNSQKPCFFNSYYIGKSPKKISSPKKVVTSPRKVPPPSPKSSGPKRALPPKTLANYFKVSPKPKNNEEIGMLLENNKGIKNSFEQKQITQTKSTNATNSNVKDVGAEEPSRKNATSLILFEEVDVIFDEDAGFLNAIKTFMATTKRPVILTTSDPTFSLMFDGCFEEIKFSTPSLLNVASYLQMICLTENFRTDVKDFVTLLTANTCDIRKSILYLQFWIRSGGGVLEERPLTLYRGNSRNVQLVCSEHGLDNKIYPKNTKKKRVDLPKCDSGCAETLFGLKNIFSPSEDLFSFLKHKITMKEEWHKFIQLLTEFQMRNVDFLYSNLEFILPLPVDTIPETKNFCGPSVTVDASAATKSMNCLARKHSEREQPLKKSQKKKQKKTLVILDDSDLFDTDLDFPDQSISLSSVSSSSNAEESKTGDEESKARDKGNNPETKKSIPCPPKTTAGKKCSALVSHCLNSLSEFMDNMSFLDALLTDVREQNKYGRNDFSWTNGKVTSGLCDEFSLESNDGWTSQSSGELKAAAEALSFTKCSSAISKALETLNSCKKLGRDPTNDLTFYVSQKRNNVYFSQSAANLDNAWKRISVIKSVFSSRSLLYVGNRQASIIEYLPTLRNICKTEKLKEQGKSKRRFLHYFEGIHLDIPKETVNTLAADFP
Sequence of Thyrotropin-releasing hormone receptor (Homo sapiens) (P34981 whole entry, looked up): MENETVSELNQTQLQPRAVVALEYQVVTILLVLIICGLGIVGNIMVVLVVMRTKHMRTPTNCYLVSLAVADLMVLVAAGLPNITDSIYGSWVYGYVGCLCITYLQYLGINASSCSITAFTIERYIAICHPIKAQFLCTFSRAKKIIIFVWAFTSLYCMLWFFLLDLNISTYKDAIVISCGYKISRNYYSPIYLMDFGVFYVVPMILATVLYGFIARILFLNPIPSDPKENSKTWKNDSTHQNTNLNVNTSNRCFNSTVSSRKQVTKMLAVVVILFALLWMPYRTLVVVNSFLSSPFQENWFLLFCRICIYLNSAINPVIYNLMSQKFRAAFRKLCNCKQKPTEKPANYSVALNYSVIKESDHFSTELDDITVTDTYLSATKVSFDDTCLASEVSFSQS
Sequence of Galactokinase (Homo sapiens) (P51570 whole entry, looked up): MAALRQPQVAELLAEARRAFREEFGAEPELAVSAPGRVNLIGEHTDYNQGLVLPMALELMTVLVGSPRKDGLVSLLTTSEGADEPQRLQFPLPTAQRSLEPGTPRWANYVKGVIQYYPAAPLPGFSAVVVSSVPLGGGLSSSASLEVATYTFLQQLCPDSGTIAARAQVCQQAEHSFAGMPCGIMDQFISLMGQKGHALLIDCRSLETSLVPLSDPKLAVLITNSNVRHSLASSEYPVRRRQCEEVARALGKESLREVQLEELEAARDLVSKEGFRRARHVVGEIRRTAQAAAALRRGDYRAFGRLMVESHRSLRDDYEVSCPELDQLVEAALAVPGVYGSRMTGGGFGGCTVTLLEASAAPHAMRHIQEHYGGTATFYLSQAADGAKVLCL
Sequence of D(1A) dopamine receptor (Homo sapiens) (P21728 whole entry, looked up): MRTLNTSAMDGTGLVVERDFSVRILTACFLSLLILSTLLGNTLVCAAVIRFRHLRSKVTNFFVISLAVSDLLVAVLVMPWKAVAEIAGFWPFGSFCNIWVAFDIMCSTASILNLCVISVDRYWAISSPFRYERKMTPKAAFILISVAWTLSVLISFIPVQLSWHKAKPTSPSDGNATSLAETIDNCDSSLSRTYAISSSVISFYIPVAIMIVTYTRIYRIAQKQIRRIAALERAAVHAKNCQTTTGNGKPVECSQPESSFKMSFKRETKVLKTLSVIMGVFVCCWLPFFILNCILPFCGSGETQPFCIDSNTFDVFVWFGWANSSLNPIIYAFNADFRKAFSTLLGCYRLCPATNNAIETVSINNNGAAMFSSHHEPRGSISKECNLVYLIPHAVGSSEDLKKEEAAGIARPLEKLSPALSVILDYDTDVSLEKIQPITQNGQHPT

For the compound `c1ccc2sc(C3(N4CCCCC4)CCCCC3)cc2c1`, the result in assay [1], in assay [2], in [5], in assay [6] and in assay [7] was inactive. Further, the Potency result in [3] is “inactive”. For the same compound, in assay [4], the activation was -13.1% (inactive). In assay [5], the viability change is -6.89%.

As to `NC(=NCCC[C@H](N)C(=O)O)N[N+](=O)[O-]`, the result in assay [1], in [2], in assay [5], in [6] and in assay [7] was inactive. In addition, the Potency result in assay [3] is “inactive”. In [4], the activation was 0.625% (inactive). In assay [5], the viability change amounted to 3.87%.

On to `CC(=O)NCCc1c[nH]c2ccccc12`, for which the outcome in assay [1], in assay [2], in assay [5], in assay [6] and in assay [7] was inactive. Further, in assay [3], the Potency entry is “inactive”. The activation in assay [4] is 0.375% (inactive). Moreover, the viability change in [5] amounted to 1%.

On to `CC(Cc1ccc(O)cc1)NCC(O)c1cc(O)cc(O)c1` (stereo unspecified), for which the result in assay [1], in [2], in assay [5], in [6] and in [7] was inactive. Besides, the Potency entry in assay [3] was “inactive”. In addition, the activation in assay [4] is 0.688% (inactive). The viability change in [5] is -4.39%.

On to `O=C(O)[C@@H]1CCN1`, for which the result in [1], in assay [2], in [6] and in [7] was inactive. For the same compound, the Potency result in [3] is “inactive”. In addition, the activation in [4] is 0.75% (inactive).

In the case of `O=C(O)Cc1cnc[nH]1`, the result in [1], in assay [2], in [5], in assay [6] and in assay [7] was inactive. Besides, the Potency entry in [8] and in assay [3] was “inactive” throughout. In assay [4], the activation is 0.875% (inactive). Also, the viability change in [5] was -0.284%.

For `CC[C@@]1(O)C(=O)OCc2c1cc1n(c2=O)Cc2cc3ccccc3nc2-1`, the result in [1], in [2], in assay [6] and in assay [7] was inactive. For the same compound, the Potency in assay [3] was 0.461 µM (active). For the same compound, the activation in assay [4] is -0.188% (inactive).

Take `CN1C2CCC1CC(OC(=O)c1cc(Cl)cc(Cl)c1)C2` (stereo unspecified): the result in assay [1], in [2], in [5], in assay [6] and in assay [7] was inactive. The Potency result in assay [3] is “inactive”. Moreover, the activation in assay [4] was 3.5% (inactive). Besides, the viability change in [5] was determined as 1.01%.

In the case of `NC(N)=NOCCC(N)C(=O)O` (stereo unspecified), the outcome in assay [1], in [2], in assay [5], in assay [6] and in assay [7] was inactive. Further, the Potency result in [8] and in [3] was “inactive” each time. In assay [4], the activation is 0.375% (inactive). Besides, the viability change in assay [5] was 0.756%.

With `CC(C)Oc1cccnc1N(C)C1CCN(Cc2ccccc2)CC1`, the outcome in [1], in assay [2], in assay [6] and in assay [7] was inactive. Besides, the Potency entry in assay [3] is “inactive”. Besides, the activation in assay [4] is 0% (inactive).

As for `CCCN(CCC)C1CCc2ccc(O)cc2C1` (stereo unspecified), the outcome in assay [1], in assay [2], in assay [5], in [6] and in assay [7] was inactive. Moreover, the Potency entry in assay [3] was “inactive”. Further, the activation in [4] was -5.19% (inactive). Moreover, the viability change in assay [5] was -3.98%.

With `Cn1cnc(CCN)c1`, the result in [1], in assay [2], in assay [5], in assay [6] and in assay [7] was inactive. Further, the Potency entry in assay [8] and in assay [3] was “inactive” in each case. In assay [4], the activation was 0.562% (inactive). Further, in [5], the viability change is -10.2%.

As for `c1ccc(C2(c3ccccc3)CC2C2=NCCN2)cc1` (stereo unspecified), the result in assay [1], in [2], in [5] and in assay [6] was inactive. The Potency entry in [9] and in assay [3] was “inactive” in each case. For the same compound, in assay [5], the viability change is -1.31%.

`CCCN(CCC)[C@@H]1CCc2ccc(O)cc2C1`: the outcome in [1], in assay [2], in [5], in [6] and in assay [7] was inactive. The Potency in assay [8] was 10 µM (active). Besides, in assay [3], the Potency entry is “inactive”. Further, the activation in [4] was 0.938% (inactive). Further, the viability change in assay [5] turned out to be 2.19%.

In the case of `NCCc1c[nH]c2ccc(O)cc12`, the outcome in assay [1], in assay [2], in assay [5], in assay [6] and in assay [7] was inactive. For the same compound, the Potency entry in [3] was “inactive”. For the same compound, in assay [4], the activation was 1.44% (inactive). The viability change in assay [5] was 0.321%.

For the compound `Clc1cnc(Oc2ccc(Oc3ncc(Cl)cc3Cl)cc2)c(Cl)c1`, the outcome in assay [1], in [2], in assay [6] and in assay [7] was inactive. Besides, the Potency entry in [8] and in assay [3] was “inactive” throughout.

With `CC(=O)[C@H]1CCC2C3CC[C@H]4C[C@H](O)CC[C@]4(C)C3CC[C@@]21C` (stereo partly specified), the result in [1], in [2], in [6] and in [7] was inactive. Also, the Potency entry in [3] is “inactive”. The activation in assay [4] is -6% (inactive).

`CNCCc1ccc(O)c(O)c1`: the result in assay [1], in assay [2], in assay [5], in assay [6] and in assay [7] was inactive. Further, in assay [3], the Potency result is “inactive”. In addition, the activation in assay [4] is -0.25% (inactive). Moreover, the viability change in [5] worked out at 0.688%.

Consider `Cc1nccc2c1[nH]c1ccccc12`, for which the outcome in assay [1], in assay [2], in assay [6] and in [7] was inactive. For the same compound, in [3], the Potency was 9.2 µM (active). Moreover, the activation in assay [4] was 0.938% (inactive).

As for `CN[C@@H]1C[C@@H](c2ccc(Cl)c(Cl)c2)c2ccccc21`, the result in [1], in assay [2], in assay [5], in assay [6] and in assay [7] was inactive. In addition, the Potency in assay [3] was 23.1 µM (active). Besides, in [4], the activation was 29.8% (inactive). Further, in assay [5], the viability change is 3.66%.

In the case of `NC1CCc2cc(O)c(O)cc2C1` (stereo unspecified), the result in assay [1], in assay [2], in [5], in assay [6] and in assay [7] was inactive. Besides, the Potency entry in assay [3] was “inactive”. Moreover, the activation in [4] was 0.75% (inactive). In addition, in assay [5], the viability change came out at 10.6%.

Turning to `CC1=NN=C(c2ccc(N)cc2)c2cc3c(cc2C1)OCO3`, the outcome in assay [1], in [2], in assay [6] and in assay [7] was inactive. Further, the Potency entry in assay [3] was “inactive”. Also, in [4], the activation is 0.438% (inactive).

Take `CCCN1CCC[C@H](c2cccc(O)c2)C1`: the result in assay [1], in assay [2], in assay [6] and in [7] was inactive. Further, the Potency entry in assay [9] and in assay [3] was “inactive” in each case. The activation in assay [4] was 2.19% (inactive).

Take `C#CCOC(=O)C1=CCCN(C)C1`: the outcome in assay [1], in assay [2], in assay [6] and in assay [7] was inactive. For the same compound, in assay [3], the Potency result is “inactive”. Moreover, the activation in assay [4] was 3.19% (inactive).

As for `NC(=O)CN1CC(O)CC1=O` (stereo unspecified), the outcome in assay [1], in [2], in [6] and in assay [7] was inactive. Besides, the Potency entry in assay [9] and in [3] was “inactive” in each case. Moreover, in assay [4], the activation was 1.25% (inactive).

For `C[C@]12CCC3C(CC[C@H]4C[C@H](O)CC[C@]34C)C1CC[C@@H]2C(=O)CO` (stereo partly specified), the outcome in assay [1], in assay [2], in assay [6] and in [7] was inactive. Further, the Potency result in assay [3] was “inactive”. In assay [4], the activation is 1.56% (inactive).
